Screens: PubChem BioAssay, National Center for Advancing Translational Sciences (NCATS)
VACV mCherry inh: inhibitors of vaccinia virus infection (mCherry reporter signal) | 0.63% of 310,000 active | Vaccinia virus mCherry reporter infection, fluorescence | Potency, µM (titrated, usually from 36.5 µM), without a hit: at the top dose activity change, negative = inhibition, usual class: inhibitors; calls by dose curve; tested in A549 cells; also: potency is read from the fitted curve at half-maximal effect; nearly all actives have a fitted effect of over 35% in size
Marburg entry inh: blocks Marburg virus binding to or entry into cells; 1.8% of 300,000 active; Marburg virus pseudotyped entry inhibition, cell reporter; Potency, µM (highest dose often 37.8 µM), inactives show at the highest dose activity change, negative = inhibition, most hits filed as inhibitors; calls by dose curve; tested in HEK293 cells; also: potency is read from the fitted curve at half-maximal effect
FMDV antiviral: blocks foot and mouth disease virus. FMDV antiviral cell-based qHTS. Potency, µM (highest dose often 57.9 µM), without a hit: top-dose activity change, negative = inhibition, hits mostly inhibitors. 1.2% of 410,000 active. AID 1159524; calls by dose curve; tested in HEK293T cells; also: read-out not given here; potency is read from the fitted curve at half-maximal effect; nearly all actives have a fitted effect of over 45% in size
Lassa entry inh: inhibitors of Lassa virus binding or cell entry; Lassa virus pseudotype entry inhibition, cell reporter; Potency, µM (titrated, usually from 37.9 µM), inactives show top-dose activity change, negative = inhibition, usual class: inhibitors; 1.2% of 300,000 active; AID 540256; calls by dose curve; tested in HEK293 cells; also: potency is read from the fitted curve at half-maximal effect; nearly all actives have a fitted effect of over 50% in size
HCMV inh: inhibitors of human cytomegalovirus | AID 1259415 | activity change, negative = inhibition, % at 57.5 µM | HFF cells, HCMV-luciferase reporter, 72 h; active compounds read low | 4.5% of 410,000 active; in the data active = activity change below about -60%; inconclusive = no clear call, values can overlap the other calls; inactive = above about -39%
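Steps: HFFs plated, 16 h 37C; compounds added; HCMV-luciferase added to MOI 1 PFU/cell; 72 h 37C; OneGlo reagent, 5 min room temperature; luminescence read, normalized to controls.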
Vaccinia Venus: vaccinia inhibition (Venus reporter) | AID 720580 | 0.46% of 330,000 active | Vaccinia virus Venus reporter expression, fluorescence | Potency, µM (series often up to 36.5 µM), without a hit: top-dose activity change, negative = inhibition, usual class: inhibitors; calls by dose curve; tested in A549 cells; also: potency is read from the fitted curve at half-maximal effect; nearly all actives have a fitted effect of over 30% in size
Numbers without * were called inactive; i = inactive; ? = inconclusive; / = no result given; [ ] = another dose, or the depositor's remark. Sampled rows, rich in hits. Any-hit rate of the full collection: about 6.5%. % is scaled to controls: 0 for no effect and ±100 for the full control effect.

SMILES	VACV mCherry inh	Marburg entry inh	FMDV antiviral	Lassa entry inh	HCMV inh	Vaccinia Venus
Cc1cc(NC(=O)NC(=O)c2ccc(F)cc2F)n[nH]1	/	?	-20%	16µM*	25	-13%
NC(=O)C(C(=O)/C=C/c1ccc(Cl)cc1)=C1SCCS1	/	/	?	/	-101*	/
CC(=O)OC1CC(OC2C(O)CC(OC3C(O)CC(OC4CCC5(C)C(CCC6C5CC(O)C5(C)C(C7=CC(=O)OC7)CCC65O)C4)OC3C)OC2C)OC(C)C1OC1OC(CO)C(O)C(O)C1O (stereo unspecified)	2.5µM*	/	?	/	-100*	0.89µM*
Cc1ccc(NC(=O)C2CCN(c3ncnc4c3nc3n4CCCCC3)CC2)cc1Cl	/	/	?	/	-14	/
Cc1cc(C)cc(NS(=O)(=O)c2ccc(NC(=S)NC(=O)c3cccs3)cc2)c1	?	12µM*	0%	14µM*	-34	?
CCCCCCCCCCCCC/C=C/[C@@H](O)[C@H](CO)NCCCCCCCC	-12%[3.33 µM]	/	12%[6.7 µM]	/	/	-12%[3.33 µM]
CC(CNC(=O)c1cnn(-c2ccc(F)cc2)c1-n1cccc1)c1ccccc1 (stereo unspecified)	-17%	/	?	-2%[46.1 µM]	-28	-21%
Cc1sc2ncnc(N3CCC(C(=O)Nc4ccc(OC(F)F)c(Cl)c4)CC3)c2c1C	/	/	?	/	-2	/
CCCCC(O)(c1ccc(OC)cc1)C(CN1CCOCC1)c1ccccc1 (stereo unspecified)	i	?	-20%	-20%[46.1 µM]	-38	-12%
Oc1ccc(-c2cccnc2)cc1CNC1CN2CCC1CC2 (stereo unspecified)	-19%	/	-10%	/	/	-16%
CCOc1ccccc1NS(=O)(=O)c1cc2[nH]c(=O)c(=O)[nH]c2cc1C	-6%	/	8%	-3%[46.1 µM]	0	-5%
Cc1ccc(Cn2c(CNS(=O)(=O)c3ccc(Cl)s3)nc3cccnc32)cc1	-2%	/	70%	29%[46.1 µM]	-20	-15%
COc1ccc(S(=O)(=O)N(C)CC(=O)N2CCN(C)CC2)cc1Cl	/	/	10%	/	-100*	/
Cc1nc(NCc2ccccn2)c2ccccc2n1	?	?	?	-43%	-84*	-30%
CCc1cc2c(NCc3ccccc3)nc(C)nc2s1	/	/	?	/	-84*	/
CCc1ccccc1NC(=O)Cn1nc(C)c2nn(-c3ccc(Cl)cc3)c(C)c2c1=O	-26%	/	?	-2%[46.1 µM]	54	-13%
CCN(C(=O)C1CCN(c2nc(-c3ccc(OC)cc3)no2)CC1)c1ccc(OC)cc1	-14%	/	?	/	-73*	?
COCC(=O)Nc1cc(C(=O)N2CCN(c3ccccc3)CC2C)c2c(c1)nc(-c1ccncc1)n2C (stereo unspecified)	-6%	/	8%	/	/	4%
Cc1cc(C(=O)COc2cc(F)ccc2[N+](=O)[O-])c(C)n1CC1CCCO1 (stereo unspecified)	/	/	-6%	/	-66*	/
Cc1ccccc1C(=O)Nc1c(C(=O)N(CCN(C)C)Cc2ccco2)oc2ccccc12	/	/	-3%	/	-30	/
COc1ccc(CNC(=O)c2sc(=O)n(Cc3ccc(S(=O)(=O)N(C)C)cc3)c2C)cc1	-18%	/	?	/	-27	-11%
Cc1cc(Sc2nnc(/N=C/N(C)C)s2)c2ccccc2n1	/	/	14µM*	/	-106*	/
O=C1NC(=O)C(C2CCCCCC2)C(=O)N1	i	15%[46.1 µM]	-8%	22%[46.1 µM]	-66*	-13%
Cn1cccc1C(=O)N1CCC2(CC1)CN(c1ccccn1)C2	/	/	-26%	/	/	/
O=C(CCl)Nc1cccc(S(=O)(=O)NC2=NCCCCC2)c1	/	/	?	/	-102*	/
SMILES	VACV mCherry inh	Marburg entry inh	FMDV antiviral	Lassa entry inh	HCMV inh	Vaccinia Venus
C[C@]12CC[C@H](O)C[C@H]1CC[C@@H]1[C@@H]2C[C@@H](O)[C@]2(C)[C@@H](C3=CC(=O)OC3)CC[C@]12O	1.1µM*	/	?	/	-100*	1.1µM*
Cc1cnc(CNc2ncncc2-c2ccccc2C(F)(F)F)cn1	9%	/	-19%	/	/	0%
CC(=O)c1cccc(NC(=O)C2Cc3c(-c4ccc(Cl)cc4)ccnc3O2)c1 (stereo unspecified)	?	/	35µM*	/	/	-22%
CCOc1ccc(NC(=S)NC(=O)/C=C/c2ccc(OC)c(OC)c2)c([N+](=O)[O-])c1	i	15µM*	-18%	?	?	-16%
CCOC(=O)C1=C(CCc2ccccc2)NC(=O)NC1c1ccc(Br)cc1 (stereo unspecified)	-1%	/	-11%	/	-14	-24%
CCN1CCN(CC(=O)n2c3c(c4ccccc42)CC(C)CC3)CC1 (stereo unspecified)	/	?	-23%	-26%	-30	-17%
CCOC(=O)N1CCN(C(=O)CCN2C(=O)COc3ccccc32)CC1	-12%	13%	11%	8%	-62*	-5%
CCCCCOC(=O)c1[nH]c2c(c1C)C(=O)CC(c1ccco1)C2 (stereo unspecified)	?	0.46µM*	?	?	/	?
CN1CCN(C2=C(Cl)C(=O)c3ccccc3C2=O)CC1	?	?	32µM*	?	-25	10µM*
Cc1ccc(C(=O)Nc2ccnc(-c3cccnc3)n2)cc1	/	/	52%	/	-11	/
CC1=NOC(=O)/C1=C\c1ccc(-c2ccccc2Br)o1	/	/	25µM*	/	-10	/
COc1ccc(CNC(=S)Nc2ccc(OC)cc2)cc1	-10%	0%	39%	-16%	20	-11%
Cc1ccc(N2C(=O)CSC23C(=O)N(CC(=O)NCc2ccccc2)c2ccccc23)cc1C (stereo unspecified)	-18%	/	-13%	-9%[46.1 µM]	-2	-14%
Cc1ccc(C)c(OC2=NS(=O)(=O)c3ccccc32)c1	-7%	-39%[46.1 µM]	35µM*	0%[46.1 µM]	20	5%
COc1ccccc1NC(=S)N(CCCN1CCOCC1)Cc1cn(C)c2ccccc12	-12%	?	-1%	-10%	-94*	-23%
COc1cccc(/C=C/C(=O)NNC(=O)c2ccccc2)c1OC	-3%	?	25%	-14%[46.1 µM]	107	2%
COc1ccc(C(=O)/C=C2\Sc3ccccc3N2C)cc1	-25%	?	-5%	?	127	-8%
COC(=O)[C@@]1(Cc2ccccc2)[C@@H]2C(=CC(=O)[C@H]2CC(=O)C(=O)N(C)C)CN1C(=O)c1ccccc1	?	21µM*	14µM*	?	/	?
Cn1c(-c2cccnc2)cc2c(Nc3cccc(C(F)(F)F)c3)nccc21	/	/	/	/	-22	/
